Assay [1] is described as follows: qHTS assay for identifying genotoxic compounds that show differential cytotoxicity against isogenic chicken DT40 cell lines with known DNA damage response pathways - wild type cell line (AID 743012). Further: nearly all actives have a fitted effect of over 60% in size. Further: potency means the concentration at half of the fitted maximal effect. The procedure, abridged: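 Quantitative HTS on parental DT40 cells: 40 h compound treatment at 37 C/5% CO2, with viability then determined by CellTiter-Glo luminescence. Values serve as the DNA repair-proficient reference for differential cytotoxicity.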
In general terms: qHTS replaces the single test concentration by a dilution series.

Assay [2] in a line: qHTS assay for identifying genotoxic compounds that show differential cytotoxicity against isogenic chicken DT40 cell lines with known DNA damage response pathways - Rev3 mutant cell line (AID 743014). Further: nearly all actives have a fitted effect of over 55% in size. Further: potency means the concentration at half of the fitted maximal effect.
Assay [3] can be described thus: qHTS assay for identifying genotoxic compounds that show differential cytotoxicity against isogenic chicken DT40 cell lines with known DNA damage response pathways - Rad54/Ku70 mutant cell line (AID 743015). Further: nearly all actives have a fitted effect of over 60% in size. Further: potency means the concentration at half of the fitted maximal effect.
Assay [4] can be described thus: qHTS assay to identify small molecule antagonists of the thyroid receptor (TR) signaling pathway (AID 743065). Further: nearly all actives have a fitted effect of over 55% in size. Further: potency means the concentration at half of the fitted maximal effect. The procedure, abridged:
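GH3.TRE-Luc rat pituitary cells (two TREs driving luciferase) were dosed with compound, then stimulated with 1 nM T3 (final) for 23.5 h at 37 C. ONE-Glo luminescence was the read-out, with CellTiter-Fluor fluorescence as the cytotoxicity counter-screen.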

The test system of assay [5] is thyroid hormone receptor (rat, GH3 cells). In words: qHTS assay to identify small molecule agonists of the thyroid receptor (TR) signaling pathway (AID 743066; calls by dose curve).
Assay [6] addresses Estrogen receptor (Homo sapiens) (UniProt P03372). Description: qHTS assay to identify small molecule antagonists of the estrogen receptor alpha (ER-alpha) signaling pathway (AID 743069; active means well fitted curve in the direction sought with a large enough effect in the signal ratio in the repeat runs, not every such curve was filed as active; the % refers to the signal ratio). The procedure, abridged:
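Reporter cells (ER-alpha-bla, HEK293 background) are conditioned overnight in stripped-serum medium (2% charcoal-stripped FBS). Compound and 17beta-estradiol exposure runs 18 hr at 37C, 5% CO2.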

For assay [7] the target is unchanged. Description: qHTS assay to identify small molecule agonists of the estrogen receptor alpha (ER-alpha) signaling pathway (AID 743075; calls by dose curve;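 further: HEK293 GripTite cells with ER-alpha and UAS-driven beta-lactamase reporter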).
The target is the same in assay [8]. In words: qHTS assay to identify small molecule agonists of the estrogen receptor alpha (ER-alpha) signaling pathway using the BG1 cell line (AID 743079). Further: nearly all actives have a fitted effect of over 20% in size. Further: potency means the concentration at half of the fitted maximal effect.
The nature of assay [9]: qHTS assay to identify small molecule antagonists of the estrogen receptor alpha (ER-alpha) signaling pathway using the BG1 cell line (AID 743080; calls by dose curve;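 further: BG1 cells stimulated with 17beta-estradiol alongside compound; series mostly up to about 70 µM; nearly all actives have a fitted effect of over 25% in size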). The procedure, abridged:
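Luciferase inhibition measured with ONE-Glo after 30 min at RT in BG1Luc4E2 cells given test compounds and 17beta-estradiol for 21.5 h at 37 C; CellTiter-Fluor viability read in the same wells beforehand.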

Assay [10] can be described thus: qHTS assay to identify small molecule antagonists of the estrogen receptor alpha (ER-alpha) signaling pathway using the BG1 cell line - cell viability counter screen (AID 743081).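 Further: compound given together with 17beta-estradiol as the ER stimulus; series mostly up to about 70 µM; nearly all actives have a fitted effect of over 45% in size.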
The target of a further assay is Aromatase (Homo sapiens) (UniProt P11511). In words: qHTS assay to identify aromatase inhibitors (AID 743083). Further: nearly all actives have a fitted effect of over 55% in size. Further: potency means the concentration at half of the fitted maximal effect.
Sequence of Aromatase (Homo sapiens) (P11511 whole entry, looked up): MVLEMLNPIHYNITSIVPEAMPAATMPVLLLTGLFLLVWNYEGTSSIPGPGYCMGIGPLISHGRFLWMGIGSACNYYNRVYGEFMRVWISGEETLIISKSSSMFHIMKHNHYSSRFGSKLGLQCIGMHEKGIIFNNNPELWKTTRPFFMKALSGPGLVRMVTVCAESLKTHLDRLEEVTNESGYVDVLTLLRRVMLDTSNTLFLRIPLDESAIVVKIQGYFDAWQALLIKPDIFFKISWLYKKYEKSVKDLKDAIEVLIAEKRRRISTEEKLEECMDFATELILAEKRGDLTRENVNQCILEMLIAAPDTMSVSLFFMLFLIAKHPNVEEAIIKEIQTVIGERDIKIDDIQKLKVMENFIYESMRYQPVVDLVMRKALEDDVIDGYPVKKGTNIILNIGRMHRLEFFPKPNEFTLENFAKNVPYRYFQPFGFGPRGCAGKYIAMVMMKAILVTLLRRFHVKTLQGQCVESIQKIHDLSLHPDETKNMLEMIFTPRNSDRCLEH
Assay [11] in a line: qHTS assay to identify small molecule antagonists of the glucocorticoid receptor (GR) signaling pathway - cell viability counter screen (AID 720693). Further: nearly all actives have a fitted effect of over 55% in size.
A short description of assay [12]: qHTS assay to identify small molecule antagonists of the androgen receptor (AR) signaling pathway - cell viability counter screen (AID 743033; further: nearly all actives have a fitted effect of over 45% in size; further: potency means the concentration at half of the fitted maximal effect).
Assay [13] addresses Androgen receptor (Homo sapiens) (UniProt P10275). In words: qHTS assay to identify small molecule agonists of the androgen receptor (AR) signaling pathway using the MDA cell line (AID 743040; further: nearly all actives have a fitted effect of over 20% in size). The procedure, abridged:
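Human breast carcinoma MDA-kb2 reporter cells (MMTV-luc, AR/GR elements) were treated for 16 h at 37C in 0% CO2 following a 5 h settling period. Signal was quantified by ONE-Glo luminescence.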

For assay [14] the target is unchanged. In words: qHTS assay to identify small molecule antagonists of the androgen receptor (AR) signaling pathway using the MDA cell line (AID 743042; further: nearly all actives have a fitted effect of over 55% in size; further: potency means the concentration at half of the fitted maximal effect). The procedure, abridged: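 MDA-kb2 breast carcinoma cells carrying MMTV-luciferase (AR/GR responsive) were co-treated with compounds and the agonist R1881 for 16 h at 37C. Inhibition read as ONE-Glo luminescence; CellTiter-Fluor fluorescence measured in parallel for cytotoxicity.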

Assay [15] can be described thus: qHTS assay to identify small molecule antagonists of the thyroid receptor (TR) signaling pathway - cell viability counter screen (AID 743064). Further: nearly all actives have a fitted effect of over 50% in size. Further: potency means the concentration at half of the fitted maximal effect. In short, it runs like this:
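Rat GH3 pituitary tumor cells stably expressing two TR response elements driving luciferase were plated, rested 4 h, then dosed with library compounds and T3 (1 nM final). After 23.5 h at 37 °C, CellTiter-Fluor was added for 30 min and fluorescence recorded.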

A short description of assay [16]: qHTS assay to identify small molecule antagonists of the estrogen receptor alpha (ER-alpha) signaling pathway - cell viability counter screen (AID 743074; calls by dose curve;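 further: HEK293 cells carrying ER-alpha-UAS-bla reporter stimulated with 17beta-estradiol; nearly all actives have a fitted effect of over 45% in size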; further: potency means the concentration at half of the fitted maximal effect).
Assay [17] can be described thus: qHTS assay to identify small molecule antagonists of the androgen receptor (AR) signaling pathway using the MDA cell line - cell viability counter screen (AID 743041; further: nearly all actives have a fitted effect of over 45% in size). In short, it runs like this:
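Same-well cytotoxicity was assessed by CellTiter-Fluor in MDA-kb2 AR-luc cells after 16 h of compound treatment under R1881 agonism.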

In assay [18] the target is Androgen receptor (Homo sapiens) (UniProt P10275). In words: qHTS assay to identify small molecule agonists of the androgen receptor (AR) signaling pathway (AID 743036; active means well fitted activation curve with a large enough effect in the signal ratio in the repeat runs, with a control signal flat, not every such curve was filed as active; the % refers to the signal ratio). In short, it runs like this: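 Quantitative HTS of the Tox21 10K library in HEK293 cells bearing a stably integrated UAS-controlled beta-lactamase reporter. Compound exposure lasted 16 h at 37C. Reporter activity was detected by FRET substrate fluorescence after 2 h at room temperature.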
Sequence of Androgen receptor (Homo sapiens) (P10275 whole entry, looked up): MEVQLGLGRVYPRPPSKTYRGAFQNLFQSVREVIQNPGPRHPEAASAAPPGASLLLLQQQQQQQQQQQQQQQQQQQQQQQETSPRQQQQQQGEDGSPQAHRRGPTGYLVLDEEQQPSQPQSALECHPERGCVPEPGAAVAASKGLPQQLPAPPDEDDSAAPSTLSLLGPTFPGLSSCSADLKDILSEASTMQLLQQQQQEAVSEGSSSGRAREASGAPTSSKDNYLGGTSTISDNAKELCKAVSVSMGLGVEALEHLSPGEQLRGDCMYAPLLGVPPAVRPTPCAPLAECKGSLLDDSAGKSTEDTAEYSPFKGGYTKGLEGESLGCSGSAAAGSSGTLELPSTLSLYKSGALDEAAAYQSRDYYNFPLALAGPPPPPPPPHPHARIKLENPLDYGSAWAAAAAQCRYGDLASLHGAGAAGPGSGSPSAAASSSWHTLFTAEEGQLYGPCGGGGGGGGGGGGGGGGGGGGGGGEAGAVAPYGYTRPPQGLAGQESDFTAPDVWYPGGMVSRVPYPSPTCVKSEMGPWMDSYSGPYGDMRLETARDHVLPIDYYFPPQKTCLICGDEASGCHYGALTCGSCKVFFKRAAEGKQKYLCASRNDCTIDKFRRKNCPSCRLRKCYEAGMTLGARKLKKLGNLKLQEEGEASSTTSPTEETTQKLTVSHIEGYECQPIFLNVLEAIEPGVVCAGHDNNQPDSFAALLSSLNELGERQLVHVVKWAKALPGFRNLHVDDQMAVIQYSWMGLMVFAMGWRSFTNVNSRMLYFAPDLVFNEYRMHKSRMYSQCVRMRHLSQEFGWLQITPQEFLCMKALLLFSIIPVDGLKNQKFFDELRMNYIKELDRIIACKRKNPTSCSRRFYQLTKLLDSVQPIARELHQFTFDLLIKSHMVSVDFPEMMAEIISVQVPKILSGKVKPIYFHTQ

Each structure is given as a SMILES string. Inconclusive results are not listed. Calls of active or inactive are those of the source. Unless noted, the call rests on the fitted dose curve; in most records, active means well fitted curve in the direction sought with a large enough effect in the repeat runs; inconclusive means weak or mixed curves; inactive means no such curve, though single readings can be large; an effect the other way counts as inactive or inconclusive.

Sequence of Estrogen receptor (Homo sapiens) (P03372 whole entry, looked up): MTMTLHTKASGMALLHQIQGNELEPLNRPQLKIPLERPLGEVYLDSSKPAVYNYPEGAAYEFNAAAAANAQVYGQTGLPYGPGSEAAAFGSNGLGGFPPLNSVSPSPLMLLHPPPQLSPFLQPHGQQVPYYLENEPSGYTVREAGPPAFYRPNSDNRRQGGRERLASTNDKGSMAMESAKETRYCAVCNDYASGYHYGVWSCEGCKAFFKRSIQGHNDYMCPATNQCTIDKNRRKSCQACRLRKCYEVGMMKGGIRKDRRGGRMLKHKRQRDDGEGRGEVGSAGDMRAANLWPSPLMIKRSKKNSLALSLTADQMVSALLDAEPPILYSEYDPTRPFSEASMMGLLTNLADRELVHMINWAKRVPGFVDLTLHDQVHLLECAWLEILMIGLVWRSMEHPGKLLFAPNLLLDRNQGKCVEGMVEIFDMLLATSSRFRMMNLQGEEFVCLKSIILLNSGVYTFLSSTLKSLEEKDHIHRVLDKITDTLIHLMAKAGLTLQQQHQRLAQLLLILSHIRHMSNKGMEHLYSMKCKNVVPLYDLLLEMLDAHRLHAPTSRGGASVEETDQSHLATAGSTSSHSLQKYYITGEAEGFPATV

As to `COc1nn(CSP(=S)(OC)OC)c(=O)s1`, the Potency in [1] was 19.3 µM (active); in assay [2], 45.8 µM (active); in assay [3] it was 50.5 µM (active); in [4] it was 68.6 µM (active); with Aromatase (Homo sapiens), 61.1 µM (active). Besides, the Potency result in assay [5], in assay [6], in [7], in assay [8], in assay [9] and in assay [10] was “inactive” each time.
With `N#CCC#N`, the Potency result in assay [11], in assay [12], in assay [13], in assay [14], in assay [5] and in assay [6] was “inactive” in each case. The Potency result (in assay [16]; in [7]; in assay [8]; in [9]; in [10]; with Aromatase (Homo sapiens)) was “inactive” each time. Also, the Potency was 61.1 µM (active) in assay [15] and 48.6 µM (active) in assay [4].
As to `CC(=O)c1cc2c(cc1C)C(C)(C)C(C)CC2(C)C` (centres undefined), the Potency result in assay [11], in [12], in assay [17], in [15], in [4] and in [5] was “inactive” in each case. Further, the Potency entry in assay [16] and in assay [10] was “inactive” in each case. Further, in the assay with Aromatase (Homo sapiens), the Potency is 54.5 µM (active).
Regarding `c1cc2ccc3cccc4ccc(c1)c2c34`, the results for the Potency in assay [1] and in [3] were 71.9 µM (active) and 67.9 µM (active), respectively. Besides, the Potency result in assay [13], in assay [14], in [15], in [5], in [7] and in [8] was “inactive” each time. Further, the Potency entry (in assay [9]; with Aromatase (Homo sapiens)) was “inactive” throughout.
Regarding `CCOP(=S)(OCC)Oc1cc(Cl)c(Br)cc1Cl`, the Potency result in [11], in assay [12], in assay [13], in assay [17], in [14] and in assay [15] was “inactive” throughout. Moreover, the Potency result (in assay [16]; in [7]; in [9]; in assay [10]; with Aromatase (Homo sapiens)) was “inactive” each time. Besides, the outcome in assay [18] was inactive.
`O=C(NC(=O)c1c(F)cccc1F)Nc1cc(Cl)c(Oc2ncc(C(F)(F)F)cc2Cl)c(Cl)c1`: the figures for the Potency in assay [1], in assay [2] and in assay [3] were 1.17 µM (active), 2.08 µM (active) and 1.65 µM (active), respectively. Moreover, the Potency result in assay [13], in assay [17], in [5], in assay [7] and in [10] was “inactive” throughout.
For the compound `COCCOCCO`, the Potency in [3] is 61.1 µM (active); in [15] it was 30.6 µM (active); in assay [4] it was 48.6 µM (active). Further, the Potency result in assay [12], in assay [17], in [5], in assay [6], in [7] and in [8] was “inactive” throughout. Also, the Potency entry (in assay [9]; with Aromatase (Homo sapiens)) was “inactive” throughout.
`CC(C)(C)C(O)C(Oc1ccc(Cl)cc1)n1cncn1` (centres undefined): the Potency is 32.5 µM (active) in assay [2], 45.8 µM (active) in assay [3] and 21.1 µM (active) with Aromatase (Homo sapiens). In addition, the Potency result in assay [12] and in assay [5] was “inactive” in each case.
Turning to `Clc1cc(C(Cl)(Cl)Cl)cnc1Cl`, the Potency result in assay [1], in assay [2], in assay [3], in assay [17], in assay [5] and in assay [16] was “inactive” in each case. The Potency result in [7], in assay [8] and in [10] was “inactive” in each case. The Potency in assay [4] was 38.6 µM (active); with Aromatase (Homo sapiens) it was 24.3 µM (active).
As to `ClP(Cl)(Cl)(Cl)Cl`, the Potency entry in [11], in [12], in assay [17], in assay [5], in assay [6] and in assay [16] was “inactive” each time. Moreover, the Potency entry (in [7]; in assay [8]; in assay [9]; in assay [10]; in the assay with Aromatase (Homo sapiens)) was “inactive” each time.
For `NC(=O)C(Cl)(Cl)Cl`, the Potency result in assay [1], in assay [2], in assay [3], in assay [12], in [17] and in assay [15] was “inactive” each time. Moreover, the Potency result (in [6]; in assay [16]; in assay [7]; in assay [9]; in [10]; with Aromatase (Homo sapiens)) was “inactive” each time. Moreover, in [8], the Potency was 68.9 µM (active).
As for `CO/N=C(/C(=O)OC)c1ccccc1COc1ccccc1C`, the Potency in [1] was 0.611 µM (active); in assay [2], 0.969 µM (active); in assay [3], 0.864 µM (active); in assay [12] it was 6.92 µM (active); in [14], 27.3 µM (active). Further, the Potency result in assay [13], in assay [15], in [5], in assay [8] and in assay [10] was “inactive” each time.
Turning to `O=S(=O)(O)C(F)(F)C(F)(F)C(F)(F)C(F)(F)F`, the Potency result in [11], in assay [5], in assay [6], in assay [7], in [8] and in assay [9] was “inactive” throughout.
Take `O=C(O)C1(c2ccc3c(c2)OC[C@H](Cc2ccc(-c4ccccc4)cc2)[C@H]3O)CCCC1`: the Potency was 61.1 µM (active) in [1]; 61.1 µM (active) in assay [2]; 61.1 µM (active) in assay [3]; 61.1 µM (active) in assay [15]; 54.5 µM (active) in assay [4]; 54.9 µM (active) in [16]. The Potency result (in assay [10]; with Aromatase (Homo sapiens)) was “inactive” throughout.

The record behind these values is PubChem BioAssay (Tox21).
